Screen size: about 360,000 compounds; about 2,600 (0.72%) were called active.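 How the source made its calls: active means inhibition of the luminescence signal of 40% or more relative to plate controls, in a single-dose primary screen at 18.75 µM; inactive means the rest.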 Many of the other results were omitted from the sample, so actives are more common in it than they were.

The inhibition is the drop in the measured response relative to a control, in per cent.

The assay is described as follows: blockers of HIF-2a driven luciferase – luminescence, 786-0 RCC cells, primary screen (AID 624352). Conditions: 786-0 RCC cells HIF-2a reporter, overnight, at 18.8 µM, stronger effect = higher value.
Regarding `O=S1(=O)CCC(NC(=S)SCc2ccccc2Br)C1` (stereo not given), the inhibition was 37.1% (inactive).
Turning to `CCCC(=O)N1CCN(c2nnc(-c3ccc(C)cc3)c3ccccc23)CC1`, the inhibition was 12.6% (inactive).
As for `Cc1ccc2nc(-c3ccccc3)c(CC3CCCCC3)n2c1`, the inhibition was -173% (inactive).
In the case of `CC(C)(C)OC(=O)N/N=C/c1ccc(C(=O)O)cc1`, the inhibition was 4.48% (inactive).
With `COCCNC(=O)c1ccc2c(c1)ncn2-c1ccc(C)c(Cl)c1`, the inhibition is -31.7% (inactive).
Next, `COc1ccc(CCNC(=O)Nc2ccc3c(c2)c(=O)n(C)n3C)cc1OC`: 3.46% (inactive); `Cc1cccc(CS(=O)(=O)c2ncc(Cl)c(C(=O)Nc3ccc(F)cc3)n2)c1`: 86.1% (active).
For the compound `CCN(CC)CC(=O)Nc1nn(-c2ccccc2)nc1C(N)=O`, the inhibition is 4.53% (inactive).
For `CN(CCC(=O)Nc1cc(S(=O)(=O)N(C)C)ccc1Cl)CC(=O)Nc1ccc(F)cc1`, the inhibition was 11.6% (inactive).
Then `Cc1ccc(C2=NN(C(=O)COc3ncnc4ccccc34)C(c3ccco3)C2)cc1` (stereo not given), with 6.33% (inactive); and `CN(C)CCNC(=O)c1cccc(-c2cnc3c(NC=O)cc(-c4cccc(C(F)(F)F)c4)cn23)c1`, with 79.2% (active).
For `O=C(COC(=O)CC1CC2CCC1C2)NC(=O)NC1CCCC1` (stereo not given), the inhibition was 11.3% (inactive).
Turning to `O=C(C1=C[C@H](c2coc3ccccc3c2=O)C[C@H](OCc2ccc(CO)cc2)O1)N1CCN(Cc2ccccc2)CC1`, the inhibition was 25% (inactive).
`Cc1cccc(N2Cc3ccccc3C2=NC(=O)c2ccc(Cl)nc2)c1`: the inhibition is -92.3% (inactive).
Turning to `COc1ccc(CN2CCNC(=O)C2CC(=O)N(C)Cc2ccccn2)cc1OC` (stereo not given), the inhibition is 9.28% (inactive).
Regarding `CSC1=NCCN1C(=O)c1ccc(S(=O)(=O)N2CCOCC2)cc1`, the inhibition was 4.81% (inactive).
Next, `Cc1cccc(NC(=O)C2CCCN(C(=O)Nc3ccc(F)cc3)C2)c1C` (stereo not given): 7.56% (inactive); `NS(=O)(=O)c1cc(Cl)c(Cl)c(S(N)(=O)=O)c1`: -2.27% (inactive).
For the compound `O=C(CCCN1C(=O)C(c2ccccc2)Oc2cccnc21)Nc1ccccc1Br` (stereo not given), the inhibition was 12.9% (inactive).
Next, `O=C(COc1nsnc1N1CCOCC1)Nc1ccccc1Cl`: -40.8% (inactive); `COc1ccc(CCNC(=O)C(=O)NCC2OCCN2S(=O)(=O)c2ccc(F)cc2)cc1OC` (stereo not given): -5.35% (inactive); `COc1cc2c(cc1OC)C(Nc1ccc(S(N)(=O)=O)cc1)=NC(C)(C)C2`: 8.2% (inactive).
Then `Cc1ccc(S(=O)(=O)NCC(=O)N(CC(=O)NCC2CCCO2)c2cccc(F)c2)cc1` (stereo not given), with 8.25% (inactive); and `Cc1c(CCC(=O)O)c(=O)oc2c(C)c(OCc3ccccc3Cl)ccc12`, with 44.6% (active); and `CCc1cc(CNC(=O)CC2C(=O)NCCN2Cc2ccccc2C(F)(F)F)on1` (stereo not given), with 7.76% (inactive).
As to `COC(=O)c1c(NC(=O)CCN2CCOCC2)sc2c1CCCC2`, the inhibition was 5.82% (inactive).
Then `COc1ccc(CC(N)c2csc(NC(=O)Nc3ccc(C(C)C)cc3)n2)cc1` (stereo not given), with 91.1% (active); and `CC(=O)c1cccc(-c2ccc(CN3C(CC(C)C)C(=O)N(Cc4cn(CC5CCCCC5)nn4)CCS3(=O)=O)cc2)c1` (stereo not given), with 4.21% (inactive); and `CCCNC(=O)c1ccccc1NC(=O)CSCc1ccc(OC)cc1`, with 19% (inactive).
`CCc1cccc(NC(=O)CCCN2C(=O)C(c3ccccc3)Oc3cccnc32)c1` (stereo not given): the inhibition was 9.51% (inactive).
For `CCN(C(=O)COC(=O)c1c(NC(C)=O)sc(C)c1C)C1CCS(=O)(=O)C1` (stereo not given), the inhibition was 12.6% (inactive).
Next, `CC1=CC(C)(C)Nc2ccc(OC(=O)CN3C(=O)C4CCCCC4C3=O)cc21` (stereo not given): 85.2% (active); `O=C(NC(=S)N1CCN(Cc2ccccc2)CC1)c1ccccc1`: 3.06% (inactive).
Next, `COc1cc(C=NC2CCCCC2)ccc1O`: 2.1% (inactive); `COc1ccccc1-n1nnnc1S(=O)(=O)Cc1ccc(Cl)cc1`: 86% (active); `COc1cc(/C=C(/NC(=O)c2ccc(Cl)cc2Cl)C(=O)O)cc(OC)c1OC`: 12.9% (inactive).
Next, `C[C@@H]1NC(=O)c2cc([N+](=O)[O-])cc(F)c2NCCC[C@@H](C(N)=O)NC(=O)[C@H](CC(N)=O)NC1=O`: 9.38% (inactive).
For `COc1ccc2c(c1)c(=Cc1ccc(N(C)C)cc1)c1cc(-c3ccccc3)[n+](C)n12`, the inhibition was 88.2% (active).
Then `COCCN(C(=O)CCC(=O)Nc1nccs1)C(C(=O)NC(C)(C)C)c1ccc(Cl)cc1` (stereo not given), with 5.58% (inactive); and `COc1cccc(-c2coc3cc4oc(=O)c(CC(=O)O)c(C)c4cc23)c1`, with -58% (inactive).
In the case of `CC(C)C(=O)NC(NC(=S)NC1CCS(=O)(=O)C1)C(Cl)(Cl)Cl` (stereo not given), the inhibition was -1.77% (inactive).
Then `O=S(=O)(N/N=C\c1cccn1-c1ccccc1)c1ccc2ccccc2c1`, with 9.64% (inactive); and `C[C@H](O)[C@@H]1C(=O)N2CCc3ccc(N4CCOCC4)cc3[C@@H]2C[C@@H]1N(C)C(=O)C(C)(C)C`, with -9.89% (inactive); and `COc1ccc(C(=O)/C=C/Nc2ccccn2)cc1`, with 51.6% (active).
On to `CC(=O)N(CN1C(=O)C2C3C=CC(C3)C2C1=O)c1cccc(Cl)c1` (stereo not given), for which the inhibition is 9.8% (inactive).
Next, `COC(=O)[C@H](CC(C)C)NC(=O)N1CCCCC1C` (stereo not given in full): 10.8% (inactive).
Next, `Cc1[nH]c(=O)c(C(=O)/C=C/c2ccccc2)c2c1CCCC2`: 72.5% (active).
Consider `CC(C)Cn1cnc2c(SCc3ccc(Cl)cc3)nc(N)nc21`, for which the inhibition is -109% (inactive).
On to `CN1CCN(CCCNC(=O)c2ccc(/C=C3\Oc4ccccc4N(Cc4ccc(Cl)cc4)C3=O)cc2)CC1`, for which the inhibition is 89.4% (active).
Next, `COc1ccc(NC(=O)CN2C(=O)COc3ccc(S(=O)(=O)N4CCOCC4)cc32)cc1`: -0.73% (inactive); `CC1Cc2ccccc2N1C1=CC(=O)CC(C)(C)C1` (stereo not given): 9.32% (inactive); `C=CCSc1nnc(N2C(=O)C(O)=C(C(=O)c3ccco3)C2c2ccc(F)cc2)s1` (stereo not given): -55.2% (inactive).
Then `COc1cc(OC)c(C2=NOC(C(=O)Nc3c(C)n(C)n(-c4ccccc4)c3=O)C2)cc1Cl` (stereo not given), with 11.3% (inactive); and `Cc1cc(Nc2cc(N3CCN(C)CC3)nc(Sc3ccc(NC(=O)C4CC4)cc3)n2)n[nH]1`, with 52.1% (active).
Then `CCN1CCN(C(=O)C2CCN(S(=O)(=O)c3cc(Cl)ccc3Cl)CC2)CC1`, with 6.56% (inactive); and `NC(=O)c1cc(S(=O)(=O)N2CCCC2)ccc1OCc1ccc(F)cc1`, with 24% (inactive).
Consider `N#C/C(=C/c1cccc([N+](=O)[O-])c1)c1nnc2n1CCCCC2`, for which the inhibition is 40.7% (active).
Then `COc1cc2c(C(=O)O)c(C)n(C)c2c2ccccc12`, with -195% (inactive); and `Cc1coc2cc3oc(=O)c(CCC(=O)O)c(C)c3cc12`, with 17% (inactive).
Take `COc1cc(C(=O)NCc2nnc(SCC(=O)c3ccc(Cl)cc3)o2)cc(OC)c1OC`: the inhibition was 5.32% (inactive).
In the case of `NC(c1csc(NC(=O)Nc2ccccc2Oc2ccccc2)n1)c1ccccc1Cl` (stereo not given), the inhibition was 24.3% (inactive).
On to `Cc1[nH]c2ccc(S(N)(=O)=O)cc2c1C`, for which the inhibition was 11.6% (inactive).
`Cc1ccc2c(c1)N(CC(=O)N1CCOCC1)C(=O)CO2`: the inhibition was 7.44% (inactive).
Next, `Cc1c(CCC(=O)O)c(=O)oc2cc3occ(-c4ccccc4)c3cc12`: 63.2% (active).
For `CC(OC(=O)c1ccccc1NCCO)C(=O)Nc1ccnn1C(C)C` (stereo not given), the inhibition is 10% (inactive).
Next, `COCCn1c(SCC(=O)Nc2nc(C)cs2)nnc1C(C)C`: 9.65% (inactive).
On to `Cc1cc(C)c(SCCc2ccncc2)c(C)c1`, for which the inhibition is 10% (inactive).
Next, `CN(C)c1nc2n(c(=O)n1)CCO2`: 6.35% (inactive); `CC[C@@H]1Cc2cc(O)ccc2C2=C1c1ccc(O)cc1C[C@H]2CC`: 45.9% (active); `COc1cccc2c(O)cc(=O)n(C)c12`: 19.6% (inactive).
Then `Cc1ccc(CCCOC(=O)C[N+]2(C)CCCCC2)cc1`, with 1.23% (inactive); and `CCCCNC(=O)OCCSCCS(=O)(=O)c1ccc(Cl)cc1`, with 10.7% (inactive).
Consider `CCOC(=O)c1c(C)[nH]c(C2=NNC(=NC(C)COC)SC2)c1C` (stereo not given), for which the inhibition is -141% (inactive).
Then `O=[N+]([O-])c1ccc(CN2CC(N3CC=CC3)CS2(=O)=O)cc1` (stereo not given), with 3.7% (inactive); and `CC(C)OCCCNC(=S)N1CCC(C(=O)c2ccc3c(c2)OCCO3)CC1`, with -5.91% (inactive).
For `COc1ccccc1C(=O)Nc1nc2nc(-c3ccccc3)cc(=O)n2[nH]1`, the inhibition is 4.83% (inactive).
`Cc1cccc(C(=O)Nc2ccc(C(=O)/C=C/c3cccs3)cc2)c1`: the inhibition is -134% (inactive).
Next, `O=C(Oc1ccc(-c2nc(-c3ccccn3)no2)cc1)c1ccccc1`: 42.3% (active); `O=C(OCN1C(=O)c2ccccc2C1=O)/C(=C\c1ccco1)NC(=O)c1ccccc1`: 1.64% (inactive); `CCCCSc1[nH]c(=O)c(C(=O)OCC)cc1C#N`: 5.92% (inactive).
Regarding `O=C(/C=C/c1ccc([N+](=O)[O-])o1)NNC(=O)c1ccc(F)cc1`, the inhibition is 30.1% (inactive).
Next, `Cc1c(NC(=O)C(C)OC(=O)c2cc3c4ccccc4n(C)c3s2)c(=O)n(-c2ccccc2)n1C` (stereo not given): 4.75% (inactive); `CCc1ccccc1NC(=O)/C(=C/c1ccccc1)c1ccccc1`: 2.55% (inactive); `O=C(CNCc1ccco1)Nc1cc(S(=O)(=O)N2CCOCC2)ccc1N1CCCC1`: 12.6% (inactive).
Regarding `C=CCn1c(SCC(=O)NC(=O)Cc2ccccc2)nc2ccccc2c1=O`, the inhibition was 15.8% (inactive).
Then `CN1C(=O)c2ccc(NC(=O)C3CCCCC3)cc2C1=O`, with -8.6% (inactive).
As for `CCN(CC)c1ccc(NC(=O)CCc2nnc3ccc(N4CCCCC4)nn23)c(C)c1`, the inhibition was -2.16% (inactive).
Then `Brc1ccc2c(c1)[C@H]1OCC[C@H]1[C@@H](c1cccs1)N2`, with -2.71% (inactive); and `Cc1cc(C)c2c(NC(=O)C3CC3)nn(C)c2n1`, with 0.567% (inactive).
Then `COc1ccccc1CNC(=O)COc1ccc(C)nc1[N+](=O)[O-]`, with -1.54% (inactive).

Source of the values: PubChem BioAssay AID624352 (Sanford-Burnham Center for Chemical Genomics, 2012).
